# Experimental data reported in PubChem BioAssay (NCATS).
# Inconclusive results are not listed. Active and inactive are the calls of the source. The call rests on the fitted dose curve; in most records, active means well fitted curve in the direction sought with a large enough effect; inconclusive means small, poorly fitted or top-dose-only effect, or another doubt; inactive means no such curve, though single readings can be large; an effect the other way counts as inactive or inconclusive.
# How the values were obtained:
# [1] = qHTS of pediatric cancer cell lines to identify multiple opportunities for drug repurposing: Confirmatory screen for NB1643 cells (AID 1347109); further: nearly all actives have a fitted effect of over 45% in size; further: potency means the concentration at half of the fitted maximal effect
# Summary of the method: (§1)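 Cells (500-1,000/well) rested 5 h, then received compounds for 48 h; metabolically active cells were measured by CellTiter-Glo luminescence. Final concentrations spanned up to 46 µM (MIPE, 11-point) or 0.59 nM-46 µM (NPC, 8-point) in primary screens, 11-point in follow-ups.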
# [2] = qHTS of pediatric cancer cell lines to identify multiple opportunities for drug repurposing: Confirmatory screen for A673 cells (AID 1347110);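 further: cells exposed to compound for 48 h before the viability read; nearly all actives have a fitted effect of over 65% in size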; further: potency means the concentration at half of the fitted maximal effect
# Summary of the method: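 Cells plated at 500-1,000/well were treated five hours later with multi-point dilutions up to 46 µM final. After two days, CellTiter-Glo was added and luminescence read.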
# [3] = qHTS of pediatric cancer cell lines to identify multiple opportunities for drug repurposing: Confirmatory screen for SK-N-MC cells (AID 1347111);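 further: cells exposed to compound for 48 h before the readout; nearly all actives have a fitted effect of over 70% in size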; further: potency means the concentration at half of the fitted maximal effect
# Summary of the method: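 Seed 500-1,000 cells/well; rest 5 h at 37 degrees C. Pin-transfer compounds, 11-point titration. Incubate 48 h. Add CellTiter-Glo, 15 min RT, read luminescence.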
# [4] = qHTS of pediatric cancer cell lines to identify multiple opportunities for drug repurposing: Confirmatory screen for BT-12 cells (AID 1347112); further: potency means the concentration at half of the fitted maximal effect;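 further: viability read after 48 h of compound exposure; nearly all actives have a fitted effect of over 55% in size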
# Summary of the method: as §1
# [5] = qHTS of pediatric cancer cell lines to identify multiple opportunities for drug repurposing: Confirmatory screen for LAN-5 cells (AID 1347113); further: nearly all actives have a fitted effect of over 65% in size; further: potency means the concentration at half of the fitted maximal effect
# Summary of the method: as §1
# [6] = qHTS of pediatric cancer cell lines to identify multiple opportunities for drug repurposing: Confirmatory screen for DAOY cells (AID 1347114); further: nearly all actives have a fitted effect of over 65% in size
# Summary of the method: (§2)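 Viability measured as metabolically active cells via CellTiter-Glo luminescence following 48 hours of compound exposure, 11-point dilutions in confirmatory testing. 500-1,000 cells/well plated 5 hours before dosing; controls were DMSO and 2.3 µM bortezomib.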
# [7] = qHTS of pediatric cancer cell lines to identify multiple opportunities for drug repurposing: Confirmatory screen for NB-EBc1 cells (AID 1347115);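 further: cells exposed to compound for 48 h before the viability read; nearly all actives have a fitted effect of over 45% in size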; further: potency means the concentration at half of the fitted maximal effect
# Summary of the method: as §1
# [8] = qHTS of pediatric cancer cell lines to identify multiple opportunities for drug repurposing: Confirmatory screen for SJ-GBM2 cells (AID 1347116); further: nearly all actives have a fitted effect of over 60% in size; further: potency means the concentration at half of the fitted maximal effect
# Summary of the method: as §2
# [9] = qHTS of pediatric cancer cell lines to identify multiple opportunities for drug repurposing: Confirmatory screen for BT-37 cells (AID 1347117); further: nearly all actives have a fitted effect of over 55% in size; further: potency means the concentration at half of the fitted maximal effect
# Summary of the method: as §1
# [10] = qHTS of pediatric cancer cell lines to identify multiple opportunities for drug repurposing: Confirmatory screen for TC32 cells (AID 1347118);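 further: cells exposed to compound for 48 h before the read; nearly all actives have a fitted effect of over 65% in size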; further: potency means the concentration at half of the fitted maximal effect
# Summary of the method: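 qHTS, TC32, 48 h drug treatment, CellTiter-Glo luminescence as a proxy for metabolically active cells; primary top concentration 46 µM (MIPE 11-pt, NPC 8-pt); confirmatory 11-pt.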
# [11] = qHTS of pediatric cancer cell lines to identify multiple opportunities for drug repurposing: Confirmatory screen for control Hh wild type fibroblast cells (AID 1347121); further: nearly all actives have a fitted effect of over 70% in size; further: potency means the concentration at half of the fitted maximal effect
# Summary of the method: as §1
# [12] = qHTS of pediatric cancer cell lines to identify multiple opportunities for drug repurposing: Confirmatory screen for U-2 OS cells (AID 1347122); further: nearly all actives have a fitted effect of over 65% in size; further: potency means the concentration at half of the fitted maximal effect
# Summary of the method: as §1
# [13] = qHTS of pediatric cancer cell lines to identify multiple opportunities for drug repurposing: Confirmatory screen for RD cells (AID 1347124); further: potency means the concentration at half of the fitted maximal effect
# Summary of the method: as §1
# [14] = qHTS of pediatric cancer cell lines to identify multiple opportunities for drug repurposing: Confirmatory screen for Rh18 cells (AID 1347125); further: nearly all actives have a fitted effect of over 55% in size; further: potency means the concentration at half of the fitted maximal effect
# Summary of the method: as §1
# [15] = qHTS of pediatric cancer cell lines to identify multiple opportunities for drug repurposing: Confirmatory screen for Rh30 cells (AID 1347126); further: nearly all actives have a fitted effect of over 55% in size; further: potency means the concentration at half of the fitted maximal effect
# Summary of the method: as §1
# [16] = qHTS of pediatric cancer cell lines to identify multiple opportunities for drug repurposing: Confirmatory screen for Saos-2 cells (AID 1347127); further: nearly all actives have a fitted effect of over 60% in size; further: potency means the concentration at half of the fitted maximal effect
# Summary of the method: as §1
# [17] = qHTS of pediatric cancer cell lines to identify multiple opportunities for drug repurposing: Confirmatory screen for OHS-50 cells (AID 1347128); further: potency means the concentration at half of the fitted maximal effect
# Summary of the method: as §1
# [18] = qHTS of pediatric cancer cell lines to identify multiple opportunities for drug repurposing: Confirmatory screen for SK-N-SH cells (AID 1347129);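 further: cells exposed to compound for 48 h before viability read; nearly all actives have a fitted effect of over 60% in size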; further: potency means the concentration at half of the fitted maximal effect
# Summary of the method: as §1
# [19] = qHTS of pediatric cancer cell lines to identify multiple opportunities for drug repurposing: Confirmatory screen for Rh41 cells (AID 1347123);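 further: 48 h compound exposure; nearly all actives have a fitted effect of over 60% in size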; further: potency means the concentration at half of the fitted maximal effect
# Summary of the method: as §1
# [20] = qHTS of pediatric cancer cell lines to identify multiple opportunities for drug repurposing: Confirmatory screen for MG 63 (6-TG R) cells (AID 1347119); further: nearly all actives have a fitted effect of over 55% in size; further: potency means the concentration at half of the fitted maximal effect
# Summary of the method: as §1
smiles,measurement,setting,value
CC1(C)OC2CC3C4CC(F)C5=CC(=O)C=CC5(C)C4C(O)CC3(C)[C@]2(C(=O)CO)O1 (stereo partly specified),Potency,[1],inactive
same,Potency,[2],inactive
same,Potency,[3],inactive
same,Potency,[4],inactive
same,Potency,[5],inactive
same,Potency,[6],inactive
same,Potency,[7],inactive
same,Potency,[8],inactive
same,Potency,[9],inactive
same,Potency,[10],inactive
same,Potency,[11],inactive
same,Potency,[12],inactive
same,Potency,[13],inactive
same,Potency,[14],inactive
same,Potency,[15],inactive
same,Potency,[16],inactive
same,Potency,[17],inactive
same,Potency,[18],inactive
CC[C@]1(O)C[C@H]2CN(CCC3=c4ccccc4=N[C]3[C@@](C(=O)OC)(c3cc4c(cc3OC)N(C)[C@H]3[C@@](O)(C(N)=O)[C@H](O)[C@]5(CC)C=CCN6CC[C@]43[C@@H]65)C2)C1,Potency,[1],0.104 µM (active)
same,Potency,[2],0.0585 µM (active)
same,Potency,[3],0.117 µM (active)
same,Potency,[4],0.147 µM (active)
same,Potency,[5],0.147 µM (active)
same,Potency,[9],0.0737 µM (active)
same,Potency,[10],0.104 µM (active)
same,Potency,[11],inactive
same,Potency,[12],0.928 µM (active)
same,Potency,[13],0.369 µM (active)
same,Potency,[14],inactive
same,Potency,[15],inactive
same,Potency,[16],0.0465 µM (active)
same,Potency,[18],1.18 µM (active)
CC1C(=O)OC2C(O)C34C5CC(C(C)(C)C)C36C(OC(=O)C6O)OC4(C(=O)O5)C12O (stereo unspecified),Potency,[1],inactive
same,Potency,[2],18.5 µM (active)
same,Potency,[3],inactive
same,Potency,[4],inactive
same,Potency,[5],inactive
same,Potency,[7],inactive
same,Potency,[8],inactive
same,Potency,[9],inactive
same,Potency,[10],inactive
same,Potency,[11],inactive
same,Potency,[12],inactive
same,Potency,[19],inactive
same,Potency,[13],inactive
same,Potency,[14],inactive
same,Potency,[17],inactive
same,Potency,[18],inactive
C[C@@H]1[C@H](O)[C@@H](C)C=CC=CC=CC=CC=CC=CC=C[C@H](O[C@@H]2O[C@H](C)[C@H](O)[C@H](N)[C@@H]2O)C[C@@H]2O[C@](O)(C[C@@H](O)C[C@@H](O)[C@H](O)CC[C@@H](O)C[C@@H](O)CC(=O)O[C@H]1C)C[C@H](O)[C@@H]2C(=O)O,Potency,[1],inactive
same,Potency,[2],inactive
same,Potency,[3],10.4 µM (active)
same,Potency,[4],inactive
same,Potency,[5],inactive
same,Potency,[6],inactive
same,Potency,[7],inactive
same,Potency,[9],inactive
same,Potency,[10],11.7 µM (active)
same,Potency,[11],inactive
same,Potency,[12],inactive
same,Potency,[19],inactive
same,Potency,[13],inactive
same,Potency,[14],inactive
same,Potency,[15],inactive
same,Potency,[17],inactive
same,Potency,[18],inactive
CN[C@@H]1CN(c2ccc3c(=O)c(C(=O)O)cn(-c4nccs4)c3n2)C[C@@H]1OC,Potency,[1],1.82 µM (active)
same,Potency,[2],1.29 µM (active)
same,Potency,[3],1.44 µM (active)
same,Potency,[4],9.1 µM (active)
same,Potency,[5],1.82 µM (active)
same,Potency,[7],0.811 µM (active)
same,Potency,[8],10.2 µM (active)
same,Potency,[9],2.57 µM (active)
same,Potency,[10],1.15 µM (active)
same,Potency,[13],14.4 µM (active)
same,Potency,[14],14.4 µM (active)
same,Potency,[17],6.44 µM (active)
same,Potency,[18],7.24 µM (active)
CC(C)(C)c1[nH]cnc1C=c1[nH]c(=O)c(=Cc2ccccc2)[nH]c1=O,Potency,[1],0.0114 µM (active)
same,Potency,[2],0.032 µM (active)
same,Potency,[3],0.0101 µM (active)
same,Potency,[4],0.202 µM (active)
same,Potency,[5],0.0114 µM (active)
same,Potency,[7],0.018 µM (active)
same,outcome,[8],inactive [at 0.556 µM]
same,Potency,[9],0.0143 µM (active)
same,Potency,[10],0.0101 µM (active)
same,Potency,[19],0.0227 µM (active)
same,Potency,[13],0.018 µM (active)
same,Potency,[14],0.016 µM (active)
same,Potency,[15],0.0202 µM (active)
Nc1ncnc2c1ncn2[C@@H]1O[C@H](CO)[C@@H](O)[C@@H]1O,Potency,[1],14.7 µM (active)
same,Potency,[2],inactive
same,Potency,[3],8.27 µM (active)
same,Potency,[5],13.1 µM (active)
same,Potency,[9],14.7 µM (active)
same,Potency,[10],7.37 µM (active)
same,Potency,[12],10.4 µM (active)
same,Potency,[19],14.7 µM (active)
same,Potency,[15],11.7 µM (active)
same,Potency,[18],inactive
COc1cc([C@@H]2c3cc4c(cc3[C@@H](O[C@@H]3O[C@@H]5CO[C@@H](C)O[C@@H]5[C@H](O)[C@@H]3O)[C@H]3COC(=O)[C@H]23)OCO4)cc(OC)c1O,Potency,[1],1.47 µM (active)
same,Potency,[2],4.65 µM (active)
same,Potency,[3],1.04 µM (active)
same,Potency,[5],1.47 µM (active)
same,Potency,[7],1.47 µM (active)
same,Potency,[8],9.27 µM (active)
same,Potency,[9],0.737 µM (active)
same,Potency,[10],0.657 µM (active)
same,Potency,[11],inactive
same,Potency,[19],4.14 µM (active)
same,Potency,[13],inactive
same,Potency,[15],4.65 µM (active)
same,Potency,[17],8.27 µM (active)
C[C@@H]1C[C@H]2[C@@H]3CCC4=CC(=O)C=C[C@]4(C)[C@@]3(F)[C@@H](O)C[C@]2(C)[C@@]1(O)C(=O)CO,Potency,[1],inactive
same,Potency,[2],inactive
same,Potency,[4],inactive
same,Potency,[5],inactive
same,Potency,[6],inactive
same,Potency,[7],inactive
same,Potency,[9],inactive
same,Potency,[20],inactive
same,Potency,[11],inactive
same,Potency,[12],inactive
same,Potency,[19],inactive
same,Potency,[13],inactive
same,Potency,[15],inactive
same,Potency,[17],inactive
same,Potency,[18],inactive
Cc1ccc(S(=O)(=O)Nc2nc3ccccc3nc2Nc2ccc3nsnc3c2)cc1,Potency,[1],9.1 µM (active)
same,Potency,[2],inactive
same,Potency,[3],0.256 µM (active)
same,Potency,[4],inactive
same,Potency,[7],inactive
same,Potency,[9],1.29 µM (active)
same,Potency,[10],0.229 µM (active)
same,Potency,[20],16.2 µM (active)
same,Potency,[11],inactive
same,Potency,[14],inactive
same,Potency,[18],inactive
COc1ccc(-c2ccc3ncc4c(c3c2)n(-c2ccc(N3CCNCC3)c(C(F)(F)F)c2)c(=O)n4C)cn1,Potency,[1],1.04 µM (active)
same,Potency,[2],0.131 µM (active)
same,Potency,[3],0.0827 µM (active)
same,Potency,[4],7.37 µM (active)
same,Potency,[7],0.928 µM (active)
same,Potency,[8],0.465 µM (active)
same,Potency,[9],0.208 µM (active)
same,Potency,[10],0.0329 µM (active)
same,Potency,[11],10.4 µM (active)
same,Potency,[12],0.465 µM (active)
same,Potency,[19],0.0585 µM (active)
same,Potency,[13],0.185 µM (active)
same,Potency,[14],0.414 µM (active)
same,Potency,[15],0.293 µM (active)
same,Potency,[17],0.369 µM (active)
same,Potency,[18],0.132 µM (active)
